The nature of assay [1]: Quantitative High-Throughput drug screen in 47 multiple myeloma cell lines against the NCATS MIPE library collection: SKMM1_PLB cell viability assay (AID 1919863). Also: nearly all actives have a fitted effect of over 35% in size. The settings on record: SKMM1 myeloma viability, CellTiter-Glo ATP, 48 h; viability: hits give low values. The procedure, abridged: (§1)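 MIPE 4.0 approved/investigational drugs; 500 cells/well; 48 h 37 °C humidified 5% CO2; CTG luminescence readout; DMSO = 100%, media = 0% viability.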
On the technique in general: ATP-based viability assays read luminescence as a measure of living cells.

Assay [2] is described as follows: Quantitative High-Throughput drug screen in 47 multiple myeloma cell lines against the NCATS MIPE library collection: XG6_PLB cell viability assay (AID 1919865). Also: nearly all actives have a fitted effect of over 40% in size. The procedure, abridged: as §1
A short description of assay [3]: Quantitative High-Throughput drug screen in 47 multiple myeloma cell lines against the NCATS MIPE library collection: PCM6_Riken cell viability assay (AID 1919870). Also: nearly all actives have a fitted effect of over 30% in size. The method in brief:
as §1

Assay [4] is described as follows: Quantitative High-Throughput drug screen in 47 multiple myeloma cell lines against the NCATS MIPE library collection: XG1_PLB cell viability assay (AID 1919866). Also: nearly all actives have a fitted effect of over 35% in size. The method in brief: as §1
Assay [5] in a line: Quantitative High-Throughput drug screen in 47 multiple myeloma cell lines against the NCATS MIPE library collection: PE2_PLB cell viability assay (AID 1919869). Also: nearly all actives have a fitted effect of over 35% in size. The procedure, abridged: as §1
A short description of assay [6]: Quantitative High-Throughput drug screen in 47 multiple myeloma cell lines against the NCATS MIPE library collection: RPMI8226_ATCC cell viability assay (AID 1919871). Also: nearly all actives have a fitted effect of over 30% in size. The procedure, abridged:
as §1

Assay [7] in a line: Quantitative High-Throughput drug screen in 47 multiple myeloma cell lines against the NCATS MIPE library collection: OPM2_DSMZ cell viability assay (AID 1919872). Also: nearly all actives have a fitted effect of over 30% in size. The procedure, abridged:
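We plated 500 myeloma cells per well, pinned in MIPE 4.0 compounds, and incubated for 48 hours at 37C. ATP was then quantified with CellTiter-Glo, with DMSO and media-only wells defining 100% and 0%.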

A short description of assay [8]: Quantitative High-Throughput drug screen in 47 multiple myeloma cell lines against the NCATS MIPE library collection: KMS11_JCRBsus cell viability assay (AID 1919873). Also: nearly all actives have a fitted effect of over 50% in size. The procedure, abridged: as §1
The nature of assay [9]: Quantitative High-Throughput drug screen in 47 multiple myeloma cell lines against the NCATS MIPE library collection: KMS28BM_JCRB cell viability assay (AID 1919874). Also: nearly all actives have a fitted effect of over 35% in size. The method in brief:
as §1

Assay [10] is described as follows: Quantitative High-Throughput drug screen in 47 multiple myeloma cell lines against the NCATS MIPE library collection: UTMC2_PLB cell viability assay (AID 1919868). Also: nearly all actives have a fitted effect of over 55% in size. The following applies: CellTiter-Glo ATP luminescence, 48 h; viability (% of DMSO control): at 45.8 µM (top of the series). The procedure, abridged:
as §1

Assay [11] in a line: Quantitative High-Throughput drug screen in 47 multiple myeloma cell lines against the NCATS MIPE library collection: VP6_DJ cell viability assay (AID 1919867). Also: nearly all actives have a fitted effect of over 40% in size. The method in brief: as §1

Records with an inconclusive call do not appear. Values without a mark were called inactive. Activity calls are given as the source filed them. Calls follow the shape of the dose curve; as a rule, active = well fitted cell-killing curve with a large enough effect; inconclusive = small, poorly fitted or top-dose-only effect, or effect the other way; inactive = no such curve, though single readings can be large or run the other way.
Potency is read from the fitted curve at half-maximal effect.

For `COc1cc(N2CCC(N3CCN(C)CC3)CC2)ccc1Nc1ncnc(Nc2ccccc2S(=O)(=O)C(C)C)n1`, the Potency in assay [1] was 23.5 µM (active); in assay [2] it was 7.43 µM (active); in [3] it was 16.6 µM (active).

Take `CC1(C)CCC[C@@]2(C)[C@@H]1CC[C@@]1(C)OC(=O)C[C@H]21`: the Potency is 8.33 µM (active) in assay [1] and 2.09 µM (active) in assay [6]. Besides, the Potency entry in [2], in assay [4], in [5], in assay [3] and in assay [7] was “inactive” each time.

One may read the viability as a read-out of living cells in per cent, often relative to untreated cells. Consider `CN1[C@@H]2CCC[C@@H]1CC(NC(=O)c1nn(C)c3ccccc13)C2` (some centres not stated), for which the viability in [1] is 111%. Also, the Potency entry in assay [2], in [4], in assay [5], in assay [3], in assay [6] and in assay [7] was “inactive” in each case. In addition, the Potency entry in assay [8] and in assay [9] was “inactive” each time.

On to `Cn1c(N2CCCCS2(=O)=O)nc(C(=O)NCc2ccc(F)cc2)c(O)c1=O`, for which the viability in assay [1] is 112%. Further, the Potency result in assay [2], in assay [5], in assay [3], in assay [6] and in assay [7] was “inactive” throughout. Further, in assay [10], the viability (% of DMSO control) was 149% (active).

On to `C[C@H](NC(=O)C(=O)Nc1ccccc1C(C)(C)C)C(=O)N[C@@H](CC(=O)O)C(=O)COc1c(F)c(F)cc(F)c1F`, for which the Potency in assay [1] was 16.6 µM (active); in assay [6], 14.8 µM (active). In addition, the Potency entry in [11], in [5] and in [9] was “inactive” in each case.

With `Clc1ccc(-c2nc3sccn3c2C=NOCc2ccc(Cl)c(Cl)c2)cc1`, the viability in assay [1] is 102%. In addition, the Potency entry in [11], in assay [10], in [5], in [6], in assay [7] and in assay [8] was “inactive” in each case. In [9], the Potency entry was “inactive”.

For the molecule `NC1=N[C@@]2(c3cc(NC(=O)c4ccc(F)cn4)ccc3F)COC[C@@H]2CS1`, the viability in assay [1] is 111%. Also, the Potency in assay [2] is 3.72 µM (active); in [11], 13.2 µM (active); in assay [5], 23.5 µM (active); in assay [3], 11.8 µM (active); in [8] it was 23.5 µM (active); in assay [9], 18.7 µM (active). Also, the Potency result in [6] is “inactive”.

Turning to `COc1ccc2cc(-c3nc(-c4ccc(S(C)=O)cc4)[nH]c3-c3ccncc3)ccc2c1` (configuration not stated), the viability in [1] was 106%. Also, the values for the Potency in assay [4], in assay [5] and in assay [8] were 23.5 µM (active), 14.8 µM (active) and 23.5 µM (active), respectively. Moreover, the Potency result in assay [7] is “inactive”.

With `Cc1ccc(C(C)(O)c2nc3ccccc3s2)c(C)c1` (configuration not stated), the viability in [1] is 94%. For the same molecule, the Potency entry in assay [2], in assay [4], in assay [5], in assay [3], in [6] and in assay [7] was “inactive” each time. Besides, in assay [8], the Potency result is “inactive”.

Turning to `CCOc1ccc(Nc2nc(-c3c(C)nc4ccccn34)cs2)cc1`, the Potency in assay [1] is 0.264 µM (active); in assay [7], 0.0037 µM (active). Further, the Potency result in assay [2], in assay [8] and in assay [9] was “inactive” each time.

In the case of `NC(CO)(CO)CCc1ccc(Sc2cccc(OCc3ccccc3)c2)cc1Cl`, the Potency in [1] is 26.4 µM (active); in assay [2], 20.9 µM (active); in assay [11], 8.33 µM (active); in assay [10] it was 16.6 µM (active); in assay [5], 13.2 µM (active); in [3] it was 14.8 µM (active). The Potency in [6] is 23.5 µM (active); in assay [7] it was 23.5 µM (active); in assay [8] it was 7.43 µM (active); in assay [9], 11.8 µM (active).

With `CC(C)n1nc(-c2ccc3oc(N)nc3c2)c2c(N)ncnc21`, the Potency was 0.0074 µM (active) in [1], 0.001 µM (active) in assay [11] and 0.0662 µM (active) in [3].

Regarding `CCn1c(C(=O)N(C2CC2)C2CC2)cc2c3c(ncn3C)c(Nc3cc(C)n(C)n3)nc21`, the viability in assay [1] is 128%. The Potency is 13.2 µM (active) in [2], 29.6 µM (active) in [11] and 16.6 µM (active) in assay [5]. The Potency result in [9] is “inactive”.

With `O=c1cc(-c2cccc3c2Sc2ccccc2S3)oc(N2CCOCC2)c1`, the Potency was 18.7 µM (active) in assay [1]; 18.7 µM (active) in [2]; 18.7 µM (active) in [4]; 18.7 µM (active) in assay [5]; 14.8 µM (active) in assay [3]; 20.9 µM (active) in [8].

Consider `CC(C)C(C)C=CC(C)C1CCC2C3=CC=C4CC(O)CCC4(C)C3CCC21C` (configuration not stated), for which, in [1], the viability was 135%. Moreover, the Potency entry in assay [2], in assay [11], in assay [10], in [5], in [3] and in [6] was “inactive” in each case. Moreover, the Potency entry in assay [7] and in [8] was “inactive” in each case.

`CC1(C)CCC(CN2CCN(c3ccc(C(=O)NS(=O)(=O)c4ccc(NCC5CCOCC5)c([N+](=O)[O-])c4)c(Oc4cnc5[nH]ccc5c4)c3)CC2)=C(c2ccc(Cl)cc2)C1`: the Potency was 20.9 µM (active) in assay [1]; 7.43 µM (active) in assay [11]; 16.6 µM (active) in [5]; 0.148 µM (active) in [3]; 14.8 µM (active) in assay [6]; 20.9 µM (active) in assay [7]. Besides, the Potency entry in assay [8] was “inactive”.

With `Cn1cc(C=C2C(=O)Nc3cccnc32)c2ccccc21`, the viability in assay [1] is 130%. Moreover, the Potency entry in assay [4], in assay [6], in assay [7] and in [9] was “inactive” throughout.

For `O=C(O)[C@H]1O[C@H](Oc2cc3oc(-c4ccccc4)cc(=O)c3c(O)c2O)[C@H](O)[C@@H](O)[C@H]1O`, the Potency in assay [1] was 20.9 µM (active); in assay [6], 4.69 µM (active). The Potency entry in assay [2], in assay [11], in [10] and in [5] was “inactive” in each case.

For `CC=C(C)C(=O)O[C@H]1C(C)=C[C@]23C(=O)[C@@H](C=C(CO)[C@@H](O)[C@]12O)[C@H]1[C@@H](C[C@H]3C)C1(C)C`, the Potency in assay [1] was 0.0059 µM (active); in [2], 3.72 µM (active); in assay [11] it was 26.4 µM (active).

For `CCOC1OC(=O)C[C@H]1NC(=O)[C@@H]1CCCN1C(=O)[C@@H](NC(=O)c1ccc(N)c(Cl)c1)C(C)(C)C` (some centres not stated), the viability in assay [1] was 129%. Further, the Potency result in [2], in assay [4], in assay [5], in assay [3], in assay [7] and in assay [8] was “inactive” in each case. Moreover, the Potency entry in assay [9] is “inactive”.

The values above are taken from PubChem BioAssay (NCATS).
